# Test results taken from PubChem BioAssay (Tox21).
# Values joined by “and” are separate entries in the source; they are usually repeats but may differ in a detail not shown here. Equal entries are not always repeated. Records with an inconclusive call do not appear. More than one record can exist for a structure, and the calls need not agree. Active and inactive are the calls of the source. The call rests on the fitted dose curve; in most records, active means well fitted cell-killing curve with a large enough effect in the repeat runs; inconclusive means weak or mixed curves, or effect the other way; inactive means flat fitted curve, though single readings scatter.
# Assay: qHTS assay to identify small molecule antagonists of the androgen receptor (AR) signaling pathway using the MDA cell line in the presence of 0.5 nM R1881 - cell viability counter screen (AID 1259242); further: nearly all actives have a fitted effect of over 45% in size
# Conditions: MDA-kb2 viability, CellTiter-Fluor protease fluorescence, 16 h; series mostly up to 92.4 µM; viability change, negative = cytotoxic: at the top concentration
# Source text: U.S. Tox21 Program National Center for Advancing Translational Sciences [NCATS] NIH Chemical Genomics Center [NCGC] U.S. Environmental Protection Agency [EPA] National Institutes of Environmental Health Sciences [NIEHS] National Toxicology Program [NTP] U.S. Food and Drug Administration [FDA] Tox21 Assay Overview: Androgen receptor (AR) is an important member of the nuclear receptor family. Its signaling plays a critical role in AR-dependent prostate cancer and other androgen related diseases. Considerable attention has been given in the past decades to develop methods to study and screen for the environmental chemicals that have the potential to interfere with metabolic homeostasis, reproduction, developmental and behavioral functions. Therefore AR binding assay for screening androgen antagonists can be used to identify potential endocrine disruptors. MDA-kb2 cells (from ATCC, deposited by Wilson et al.) were used to screen for AR inhibitors against Tox21 compound libraries. These cells are human breast carcinoma cells that were stably transfected with a luciferase reporter gene under control of the MMTV promoter that contains response elements for both androgen receptor (AR) and glucocorticoid receptor (GR). The current screening for identification of AR inhibitors against Tox21 libraries used lower concentration of (0.5 nM) R1881 as a stimulator. The cytotoxicity of the Tox21 compound libraries against MDA-kb2 cell line was tested by measuring live-cell protease activity using CellTiter-Fluor assay in the same wells.
# Tox21 Assay Protocol Summary: MDA-kb2 cells (cells cultured without CO2) were dispensed at 3,000 cells/well in 4 uL of culture medium into white wall/solid-bottom 1536-well plates (Corning Life Sciences, Corning, NY) using a Multidrop Combi (ThermoFisher Scientific, Waltham, MA) dispenser. After the assay plates were incubated at a 37C and 0% CO2 for 5 hr, 23 nL of compounds dissolved in DMSO, positive controls or DMSO only was transferred to the assay plate by a Pintool station (Kalypsys, San Diego, CA). The transfer of compounds was followed by the addition of 1 uL of 0.5 nM (final concentration) agonist (R1881)/culture medium using a Flying Reagent Dispenser (FRD, Aurora Discovery, San Diego, CA). The plates were incubated at 37C and 0% CO2 for 16 hr. For cytotoxicity assay, 1 uL of CellTiter-Fluor reagent (Promega Corporation, Madison, WI) was added to each well using the FRD and after 30 min incubation at 37C and 0% CO2, The fluorescence intensity was measured using ViewLux plate reader (PerkinElmer, Shelton, CT).
# On the % scale 0 is the no-effect control and ±100 the full control effect; potency means the concentration at half of the fitted maximal effect.
Compound,"viability change, negative = cytotoxic",Potency
N#Cc1ccc(N(CC(N)=O)CC(F)(F)F)cc1C(F)(F)F,-0.084% (inactive),–
CCC(C)Nc1c([N+](=O)[O-])cc(C(C)(C)C)cc1[N+](=O)[O-] (stereo not given),-0.848% (inactive),–
Oc1cccc(Cl)c1Cl,3.27% (inactive),–
O=C(N[C@H]1N=C(c2ccccc2F)c2cccc3c2N(CC3)C1=O)c1cc2ccccc2[nH]1,-0.395% [at 42.5 µM] (inactive),–
O=[N+]([O-])c1ccc(Cl)c(Cl)c1Cl,-2.55% (inactive),–
Nc1nc(N)nc(Cl)n1,0.718% (inactive),–
O.O.O.O.O.O.O=S(=O)([O-])[O-].[Ni+2],9.31% [at 42.5 µM] (inactive),–
ClC1=C(Cl)[C@]2(Cl)[C@@H]3[C@H]4C[C@H]([C@@H]5O[C@H]45)[C@@H]3[C@@]1(Cl)C2(Cl)Cl,0.752% (inactive),–
FC(F)C(F)(F)OCC(Cn1cncn1)c1ccc(Cl)cc1Cl (stereo not given),-15.8% (inactive),–
O=[N+]([O-])[O-].[Tl+],0.401% (inactive),–
O=C(O)CCCCCCNC1c2ccccc2CCc2ccccc21,-0.609% [at 42.5 µM] (inactive),–
CCCCCCCCCCCCCCn1cc[n+](C)c1,–,30.7 µM (active) and 34 µM (active) and inactive
O=[N+]([O-])c1ccccc1-c1ccccc1,3.05% (inactive),–
CSC1=N[C@@](C)(c2ccccc2)C(=O)N1Nc1ccccc1,–,27.3 µM (active)
CCCCn1cc[n+](C)c1.[Cl][Fe-]([Cl])([Cl])[Cl],-2.04% (inactive),–
CSC(=O)c1c(C(F)F)nc(C(F)(F)F)c(C(=O)SC)c1CC(C)C,-2.71% (inactive),–
CCCCCCC[CH2][Sn]([Cl])([Cl])[CH2]CCCCCCC,-5.63% (inactive),–
CC1CN1 (stereo not given),-0.754% (inactive),–
Cc1c([N+](=O)[O-])c(C)c([N+](=O)[O-])c(C(C)(C)C)c1[N+](=O)[O-],-10.1% (inactive),–
Cc1ccn2nc(S(=O)(=O)Nc3c(F)cccc3F)nc2n1,-1.19% (inactive),–

Compound,"viability change, negative = cytotoxic",Potency
CCC1COC(Cn2cncn2)(c2ccc(Cl)cc2Cl)O1 (stereo not given),2.62% (inactive),–
Nc1nc(N)c(N)c(N)n1,14.9% (inactive),–
c1ccc2c(c1)cc1ccc3cccc4ccc2c1c34,5.27% (inactive),–
c1ccc(Nc2ccc(Nc3ccccc3)cc2)cc1,-9.76% (inactive),–
O=[N+]([O-])c1ccc(CCl)cc1,-2.82% (inactive),–
COc1ccc2c3c1O[C@H]1[C@H](O)CC[C@H]4[C@@H](C2)N(C)CC[C@@]341,-0.478% (inactive),–
OCC(Br)CBr (stereo not given),-0.32% (inactive),–
O.O.O.O.O.O.O.O=S(=O)([O-])[O-].[Co+2],5.39% (inactive),–
[O]=[Cr][O][Cr]=[O],1.29% (inactive),–
CCNS(=O)(=O)C(F)(F)C(F)(F)C(F)(F)C(F)(F)C(F)(F)C(F)(F)C(F)(F)C(F)(F)F,-1.66% (inactive),–
CC(Cc1ccc(OCC(=O)O)cc1)NCC(O)c1csc(C(F)(F)F)n1 (stereo not given),1.2% (inactive),–
CCCCC(CC)COC(=O)c1ccccc1C(=O)OCC(CC)CCCC (stereo not given),9.89% (inactive),–
CCOC(=O)CCN(SN(C)C(=O)Oc1cccc2c1OC(C)(C)C2)C(C)C,0.673% (inactive),–
CC(C)N(C(=O)SC/C(Cl)=C/Cl)C(C)C,-0.823% (inactive),–
BrCC(Br)(Br)Br,-4.54% (inactive),–
C[C@@H]1CC2=CC(=O)CC[C@@H]2[C@H]2CC[C@@]3(C)[C@@H](CC[C@]3(C)O)[C@@H]21,1.57% [at 42.5 µM] (inactive),–
CC(=O)C(Cl)C(=O)N(C)C (stereo not given),0.724% (inactive),–
Clc1c(Cl)c(Cl)c(Cl)c(Cl)c1Cl,0.413% [at 8.39 µM] (inactive),–
CCN(CC)CCN1C(=O)CN=C(c2ccccc2F)c2cc(Cl)ccc21,-2.56% [at 42.5 µM] (inactive),–
CO/N=C(/C1=NOCCO1)c1ccccc1Oc1ncnc(Oc2ccccc2Cl)c1F,–,17.2 µM (active)
